Source: the supplement of paper PMC6555819

Assays:
Assay in all cases: PBM binding z-score (relative to random genomic background probes); higher = stronger binding; sequences stand for … in GC…GCGATTGACAGCGTAGAATGAAGG
[1] = system: FXR:RXRa (NR concentration 270 nM, RXRa partner concentration 90 nM)
Outline: (§1)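 Regression normalization was applied to scanned fluorescence from custom Agilent 4×180K protein-binding microarrays. Before scanning, arrays were incubated 1 h with ligand-free nuclear receptor dimers, and binding was detected with antibodies against each partner (one per run). Binding z-scores use the random background probes as reference.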

[2] = system: LXRa:RXRa (NR concentration 270 nM, RXRa partner concentration 90 nM)
Outline: as §1

[3] = system: LXRa homodimer (NR concentration 270 nM)
Outline: as §1

[4] = system: LXRb:RXRa (NR concentration 270 nM, RXRa partner concentration 90 nM)
Outline: as §1

[5] = system: LXRb homodimer (NR concentration 270 nM)
Outline: as §1

[6] = system: PPARa:RXRa (NR concentration 270 nM, RXRa partner concentration 90 nM)
Outline: as §1

[7] = system: PPARg:RXRa (NR concentration 180 nM, RXRa partner concentration 90 nM)
Outline: as §1

[8] = system: PPARg:RXRa 270nM:90nM, anti-RXR (NR concentration 270 nM, RXRa partner concentration 90 nM)
Outline: as §1

[9] = system: PPARg:RXRa 30nM:10nM, anti-RXR (NR concentration 30 nM, RXRa partner concentration 10 nM)
Outline: as §1

[10] = system: PPARg:RXRa 90nM:30nM, anti-RXR (NR concentration 90 nM, RXRa partner concentration 30 nM)
Outline: as §1

[11] = system: PPARg:RXRa DBDmut IVT, anti-RXR (DBD mutation: RXRa K156A/R161A, NR concentration 270 nM, RXRa partner concentration 90 nM)
Outline: as §1

[12] = system: PPARg:RXRa IVT, anti-PPARg (NR concentration 270 nM, RXRa partner concentration 90 nM)
Outline: as §1

[13] = system: PPARg DBDmut:RXRa IVT, anti-PPARg (DBD mutation: PPARg1 K132A/R137A, NR concentration 270 nM, RXRa partner concentration 90 nM)
Outline: as §1

[14] = system: PPARg DBDmut IVT, anti-PPARg (DBD mutation: PPARg1 K132A/R137A, NR concentration 270 nM)
Outline: as §1

[15] = system: PPARg homodimer (NR concentration 180 nM)
Outline: as §1

[16] = system: PXR:RXRa (NR concentration 270 nM, RXRa partner concentration 90 nM)
Outline: as §1

[17] = system: PXR homodimer (NR concentration 270 nM)
Outline: as §1

[18] = system: RARa:RXR (NR concentration 270 nM, RXRa partner concentration 90 nM)
Outline: as §1

[19] = system: RARa homodimer (NR concentration 270 nM)
Outline: as §1

[20] = system: RARb:RXRa (NR concentration 270 nM, RXRa partner concentration 90 nM)
Outline: as §1

Row | Sequence | PBM binding z-score [1] | PBM binding z-score [2] | PBM binding z-score [3] | PBM binding z-score [4] | PBM binding z-score [5] | PBM binding z-score [6] | PBM binding z-score [7] | PBM binding z-score [8] | PBM binding z-score [9] | PBM binding z-score [10] | PBM binding z-score [11] | PBM binding z-score [12] | PBM binding z-score [13] | PBM binding z-score [14] | PBM binding z-score [15] | PBM binding z-score [16] | PBM binding z-score [17] | PBM binding z-score [18] | PBM binding z-score [19] | PBM binding z-score [20]
1 | GTACCAAGGTGAATAGTTCGTTGATGAGTAGGCG | 0.539 | 0.334 | -0.116 | 0.214 | -0.29 | 1.24 | 0.857 | 1.06 | -0.033 | 0.842 | 1.57 | 1.94 | 0.321 | 0.393 | 0.906 | 0.39 | 0.918 | 0.576 | 0.742 | 1.94
2 | CGAACTAGGTCAGAACAGGGCAGTGAAGGATGAT | 1.43 | 0.861 | -0.154 | 0.436 | -0.443 | 3.09 | 5.03 | 4.3 | 1.73 | 3.33 | 7.23 | 7.22 | 1.72 | -0.191 | 1.19 | 1.26 | 0.00717 | 0.81 | 0.0682 | 3.15
3 | GGAACAAGGGCAAAGTTGATAGCATCTGTCGACG | 0.623 | 0.618 | -0.274 | 0.612 | -0.0187 | 3.56 | 5.8 | 6.3 | 5.66 | 6.8 | 2.8 | 3.73 | 0.621 | -0.078 | 0.637 | 0.784 | 0.0632 | 0.948 | 0.248 | 2.42
4 | ATCTCTAGGTAACAAGTTCAATGAAAGAGAGGAC | 1.38 | 1.5 | 1.01 | 1.42 | 1.28 | 2.44 | 2.44 | 2.87 | 1.22 | 2.61 | 3.6 | 3.31 | 1.41 | 1.75 | 1.45 | 2.68 | 3.18 | 1.75 | 1.83 | 2.18
5 | GCGACTGGGGCAAAGCAGGTTACCAGAAGGTTGG | 0.766 | 0.129 | -0.462 | 0.0356 | -1.38 | 1.3 | 1.17 | 1.42 | -0.461 | 0.594 | 4.49 | 3.54 | -1.13 | -0.78 | 0.00244 | 0.34 | -0.469 | 0.321 | -0.876 | 1.1
6 | GCTGCTAGGTCAGGTTGGTCAGCCAACGGGTACG | 1.12 | 0.345 | -0.418 | 0.336 | -0.341 | 1.36 | 0.298 | 1.1 | -0.412 | 0.115 | 2.43 | 2.2 | -1.3 | -1.25 | 0.608 | 0.00259 | -0.305 | 0.503 | -0.0936 | 3.2
7 | ATCGAAAGGTCGAAGAGGTGAGTATACACCGTTT | 4.26 | 3.51 | -0.1 | 2.49 | 0.443 | 4.09 | 2.38 | 2.8 | 0.698 | 2.03 | -0.0174 | 1.75 | 0.444 | 0.332 | 1.01 | 2.82 | 0.5 | 3.46 | 0.27 | 3.62
8 | CTCGAAAGGTCGGTTGAGGTGAGTATCCGGATAA | 2.5 | 1.81 | -0.338 | 1.44 | 0.0486 | 2.71 | 0.0243 | 1.33 | -0.0688 | 0.975 | 0.135 | 0.893 | -0.0361 | -0.258 | 1.02 | 2.98 | -0.135 | 2.21 | -0.322 | 3.18
9 | CAAACTAGTTCACAGAGGTCAAAGTCCGTGCGTA | 5.85 | 6.23 | 7.12 | 5.68 | 2.36 | 5.3 | 3.87 | 5.02 | 2.33 | 4.18 | 2.43 | 3.25 | 0.945 | 0.72 | 4.3 | 7.16 | 14.3 | 7.22 | 2.73 | 4.46
10 | TTTATTAGTTGAAGGGCAACCGACGAGTCCGTTT | 0.831 | 0.834 | 0.746 | 0.739 | 0.614 | 0.899 | 0.644 | 1.71 | 1.09 | 1.95 | 0.976 | 0.967 | 0.878 | 1.23 | 1.41 | 0.818 | 1.45 | 0.575 | 1.48 | 1.68
11 | TATACAGGGTCGAAGGCCAGAGTACGAATGTCGA | 1.27 | 1.32 | -0.263 | 1.01 | 0.799 | 2.44 | 2.45 | 3.28 | 1.28 | 2.65 | -0.348 | 1.5 | 1.05 | 0.465 | 0.74 | 1.01 | -0.0237 | 1.61 | -0.116 | 1.75
12 | GCTGCTAGGTCAGGTTGGACAGCTAACGGGTACG | 1.1 | 0.591 | -0.119 | 0.0809 | -0.346 | 1.2 | 0.798 | 0.804 | -0.236 | -0.0943 | 2.44 | 2.18 | -0.356 | -0.812 | 0.345 | 0.082 | -0.273 | 0.436 | -0.846 | 3.39
13 | CCGACTGGGGCATAAGGTTACCAAAAGCCAGCCC | 0.243 | 1.26 | -0.202 | 0.884 | -1.26 | 2.36 | 2.34 | 3.15 | 0.904 | 2.48 | 2.7 | 3.25 | -0.301 | -0.942 | 0.779 | 0.576 | -0.64 | 1.73 | 0.0494 | 1.81
14 | CCTAGTTGGTCAGGAGGTCACACAACGGATATGA | 3.71 | 3.52 | 1.69 | 3.53 | 0.623 | 4.25 | 3.47 | 4.16 | 1.47 | 3.3 | 1.95 | 3.66 | 0.747 | 0.329 | 3.64 | 4.16 | 1.53 | 4.94 | 2.05 | 3.63
